Unmarked numbers belong to inactive results.

The assay relates to Caenorhabditis elegans dauer (daf-2(e1370)). The assay can be described thus: proportion of mobile C. elegans dauer larvae relative to DMSO control (fraction of DMSO control); higher = more viable, less nematicidal, active = 0.63 or less; extreme values may be limits of the assay. As to conditions: 60 µM; 5 days; temperature: 20 °C. Here is the method: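 DODA library (846 commercial 1,3,4- and 1,2,4-oxadiazole compounds plus commercial nematicide controls) screened at a single dose of 60 µM (0.6% DMSO) in 96-well plates, two biological replicates. Read-outs: C. elegans N2 L1 survival/reproduction score at day 6, 20 °C (0: 0-10 worms, 1: 11-20, 2: 21-50, 3: >50, 4: overgrown/starved). C. elegans daf-2 dauer, D. dipsaci and M. hapla J2 mobility at day 5, 20 °C, and P. penetrans mobility at day 5, 20 °C, each relative to DMSO controls. M. hapla egg hatching at day 12, 25 °C, relative to the mean of 8 DMSO wells on the same plate.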
Take `Cc1cccc(-c2nnc(SCC(=O)Nc3ccccc3C(C)C)o2)c1`: the “proportion of mobile C. elegans dauer larvae” value (from here on “proportion”) was 1.
The result for `CCOc1ccc(-c2nc(-c3ccc(C)cc3)no2)cc1` reads 0.5 (active).
Turning to `Fc1ccc(-c2noc(-c3ccc(F)cc3)n2)cc1`, the “proportion” value is 1.
The result for `Brc1cccc(-c2noc(-c3ccc4c(c3)OCO4)n2)c1` reads 1.
Take `Cc1cc(Br)ccc1OCc1nc(-c2ccncc2)no1`: the “proportion” value is 1.
With `COc1nc(C)ccc1-c1noc(-c2ccc(C)cc2)n1` the figure was 1; with `Cc1ccc(OCc2nc(-c3ccccc3Cl)no2)c(C)c1`, 1.
As to `CC(=O)Nc1ccc(NC(=O)c2ccccc2-c2nc(-c3ccccc3Cl)no2)cc1`, the “proportion” value was 1.
Take `CC(Oc1ccccc1)c1nc(-c2cccnc2)no1` (stereo not given): the “proportion” value was 1.
Take `O=C(CSc1nnc(-c2ccccc2)o1)Nc1cccc(Br)c1`: the “proportion” value is 1.
With `COc1cccc(CSc2nnc(-c3ccco3)n2C)c1`, the “proportion” value is 1.
With `CCCCc1nc(-c2ccc(-c3ccc(C)cc3)nc2OC)no1` the figure was 1; with `O=C(CSc1nnc(-c2cccc(Br)c2)o1)N1CCCCC1`, 1.
With `Cc1ccc(-c2nc(-c3ccccc3Cl)no2)cc1`, the “proportion” value is 1.
With `c1ccc(-c2nnc(SCc3cccnc3)o2)cc1` the figure was 1.
The result for `COc1ccc(Cl)cc1NC(=O)CSc1nnc(-c2ccc(Br)cc2)o1` reads 1; that for `O=C(Nc1cccc(-c2noc(COc3ccccc3)n2)c1)c1cccs1`, 1; that for `COc1ccc(Cl)cc1-c1noc(-c2ccccc2)n1`, 1.
Turning to `CC(C)CCC(=O)Nc1ccccc1-c1nc(-c2ccncc2)no1`, the “proportion” value was 1.
Take `Cc1ccccc1-c1noc(-c2ccccc2OCC(N)=O)n1`: the “proportion” value was 1.
With `COc1ccc(-c2nnc(SCC(=O)N3CC(C)CC(C)C3)o2)cc1` (stereo not given) the figure was 1.
In the case of `Cc1ccc(OCc2nc(-c3ccncc3)no2)cc1C`, the “proportion” value is 1.
With `COc1cccc(OCc2nc(-c3cccc(Br)c3)no2)c1`, the “proportion” value is 1.
With `Cc1ccc(-c2nnc(SCC(=O)NCc3ccccc3)o2)cc1`, the “proportion” value was 1.
On to `COc1ccc(-c2noc(-c3cccc(Cl)c3)n2)cc1`, for which the “proportion” value was 1.
Consider `COc1ccccc1-c1nnc(SCc2ccccc2C)o1`, for which the “proportion” value was 1.
With `Cc1ccc(OCc2nc(-c3ccncc3)no2)c(Br)c1`, the “proportion” value is 1.
With `COc1nc(C)ccc1-c1noc(-c2ccccc2C)n1` the figure was 1; with `COc1ccc(NC(=O)CSc2nnc(-c3ccc(Br)cc3)o2)cc1`, 1.
The result for `COc1ccc(-c2nnc(SCC(=O)Nc3ccc(Br)cc3C(C)C)o2)cc1` reads 1; that for `COc1ccc(-c2noc(-c3ccc(Cl)cc3)n2)cc1`, 0.778; that for `CCOc1ccc(-c2nc(-c3ccc(Cl)cc3)no2)cc1`, 1.
`COc1ccccc1-c1nnc(SCC(=O)Nc2nc(C)cs2)o1`: the “proportion” value was 1.
In the case of `COc1ccc(-c2noc(CSc3ccc(C)cc3)n2)cc1`, the “proportion” value was 1.
With `Fc1ccc(-c2nc(-c3ccc(Br)cc3)no2)cc1`, the “proportion” value is 1.
With `COc1ccc(NC(=O)CSc2nnc(-c3ccccc3)o2)cc1` the figure was 1; with `Cc1cccc(-c2noc(-c3cccc(Cl)c3)n2)c1`, 1; with `COc1cccc(-c2noc(COc3ccc(C)cc3C)n2)c1`, 1.
Consider `O=C(NC1CCCCC1)c1ccccc1-c1nc(-c2ccc(F)cc2)no1`, for which the “proportion” value is 1.
Take `CCOc1ccc(-c2nc(-c3cccnc3)no2)cc1OCC`: the “proportion” value is 1.

These data come from the supplement of paper PMC11219838.
